Data published in PubChem BioAssay (Tox21).
Results filed as inconclusive are left out. The source made the active and inactive calls. Unless noted, calls come from the whole dose curve; as a rule, active = well fitted curve in the direction sought with a large enough effect in the repeat runs; inconclusive = weak or mixed curves; inactive = no such curve, though single readings can be large; an effect the other way counts as inactive or inconclusive.

Columns and labels:
[1] = qHTS assay to identify aromatase inhibitors - cell viability counter screen (AID 743084);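 note: cells stimulated with testosterone during compound exposure; nearly all actives have a fitted effect of over 55% in size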; note: potency is the fitted concentration of half-maximal effect
[2] = molecular target: Aryl hydrocarbon receptor (Homo sapiens) (UniProt P35869); assay: qHTS assay to identify small molecule that activate the aryl hydrocarbon receptor (AhR) signaling pathway (AID 743085); note: nearly all actives have a fitted effect of over 15% in size; note: potency is the fitted concentration of half-maximal effect;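 for activation: HG2L7.5c1 human HepG2 liver cells with stably integrated DRE-driven firefly reporter; series mostly up to about 70 µM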
Sequence of Aryl hydrocarbon receptor (Homo sapiens) (P35869 whole entry, looked up): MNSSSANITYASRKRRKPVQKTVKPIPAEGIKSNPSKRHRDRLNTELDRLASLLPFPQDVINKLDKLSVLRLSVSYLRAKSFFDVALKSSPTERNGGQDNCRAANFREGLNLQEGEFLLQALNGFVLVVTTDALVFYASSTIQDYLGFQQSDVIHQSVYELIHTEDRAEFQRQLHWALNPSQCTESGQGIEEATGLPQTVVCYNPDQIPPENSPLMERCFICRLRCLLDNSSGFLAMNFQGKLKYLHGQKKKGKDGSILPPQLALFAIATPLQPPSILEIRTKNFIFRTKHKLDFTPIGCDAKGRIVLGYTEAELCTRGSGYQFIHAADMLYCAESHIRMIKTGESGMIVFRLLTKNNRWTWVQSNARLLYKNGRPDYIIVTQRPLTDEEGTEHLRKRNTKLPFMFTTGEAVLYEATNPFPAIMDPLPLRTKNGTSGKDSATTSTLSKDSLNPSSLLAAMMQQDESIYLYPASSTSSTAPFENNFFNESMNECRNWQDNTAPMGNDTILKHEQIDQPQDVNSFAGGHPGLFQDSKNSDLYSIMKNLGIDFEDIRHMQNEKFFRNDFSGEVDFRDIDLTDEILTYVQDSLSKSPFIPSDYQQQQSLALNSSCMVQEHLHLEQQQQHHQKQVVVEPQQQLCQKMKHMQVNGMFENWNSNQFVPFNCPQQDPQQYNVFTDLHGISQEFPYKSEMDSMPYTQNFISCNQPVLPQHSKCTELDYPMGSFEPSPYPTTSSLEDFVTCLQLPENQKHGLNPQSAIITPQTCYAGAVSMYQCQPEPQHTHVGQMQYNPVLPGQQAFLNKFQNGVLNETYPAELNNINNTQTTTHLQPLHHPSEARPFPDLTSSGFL
Outline: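 Reporter assay in engineered HepG2 line HG2L7.5c1, whose plasmid carries twenty dioxin responsive elements upstream of firefly luciferase. Treatment lasted 24 h at 37C; ONE-Glo luminescence gauged induction.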

[3] = qHTS assay to identify small molecule that activate the aryl hydrocarbon receptor (AhR) signaling pathway - cell viability counter screen (AID 743086); note: nearly all actives have a fitted effect of over 45% in size; note: potency is the fitted concentration of half-maximal effect
Outline: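 HepG2-AhR-luc (HG2L7.5c1) cells, 4000/well, were preincubated 5 h at 37C, exposed to compound in qHTS format for 24 hr at 37C, then given CellTiter-Fluor for 30 min; viability was read as fluorescence in the reporter wells.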

[4] = molecular target: Peroxisome proliferator-activated receptor gamma (Homo sapiens) (UniProt P37231); assay: qHTS assay to identify small molecule agonists of the peroxisome proliferator-activated receptor gamma (PPARg) signaling pathway (AID 743094; active = well fitted activation curve with a large enough effect in the signal ratio in the repeat runs, not every such curve was filed as active; the % refers to the signal ratio)
Sequence of Peroxisome proliferator-activated receptor gamma (Homo sapiens) (P37231 whole entry, looked up): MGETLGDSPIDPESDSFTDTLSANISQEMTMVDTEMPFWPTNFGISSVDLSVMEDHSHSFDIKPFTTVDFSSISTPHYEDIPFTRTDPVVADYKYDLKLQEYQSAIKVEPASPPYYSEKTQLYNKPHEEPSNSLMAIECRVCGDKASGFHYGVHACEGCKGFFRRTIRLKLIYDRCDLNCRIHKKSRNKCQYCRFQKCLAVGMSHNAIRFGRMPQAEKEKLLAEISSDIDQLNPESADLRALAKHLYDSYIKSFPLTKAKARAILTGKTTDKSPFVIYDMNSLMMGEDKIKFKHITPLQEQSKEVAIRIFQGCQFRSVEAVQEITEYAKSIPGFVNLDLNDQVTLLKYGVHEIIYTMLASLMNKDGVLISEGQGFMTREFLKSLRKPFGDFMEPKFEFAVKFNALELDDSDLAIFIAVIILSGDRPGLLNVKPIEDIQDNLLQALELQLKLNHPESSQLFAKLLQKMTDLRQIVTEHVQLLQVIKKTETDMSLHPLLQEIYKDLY
Outline: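 Cells from the PPARg UAS-bla HEK293H line are plated and incubated 5 h at 37C. Compounds in DMSO are pinned in and left 17 h at 37C. LiveBLAzer B/G substrate is then added for 1 h at room temperature before fluorescence is measured.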

[5] = qHTS assay to identify small molecule phospholipidosis (PLD) inducers (AID 1259344; active = well fitted curve in the direction sought with a large enough effect; an effect the other way counts as inactive or inconclusive)
Outline: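 After 4 h attachment on collagen I, HepG2 cells were dosed with compound alongside LipidTOX Red, kept 24 h at 37 C, fixed, and imaged for lamellar phospholipid pits.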

[6] = molecular target: Nuclear receptor subfamily 1 group I member 2 (Rattus norvegicus) (UniProt Q9R1A7); assay: Rat pregnane X receptor (rPXR) activation by small molecules, qHTS assay (AID 1346983); details: rPXR luciferase reporter cells, One-Glo luminescence, 24 h; max activation: active compounds read high; note: nearly all actives have a fitted effect of over 20% in size; note: potency is the fitted concentration of half-maximal effect
Sequence of Nuclear receptor subfamily 1 group I member 2 (Rattus norvegicus) (Q9R1A7 whole entry, looked up): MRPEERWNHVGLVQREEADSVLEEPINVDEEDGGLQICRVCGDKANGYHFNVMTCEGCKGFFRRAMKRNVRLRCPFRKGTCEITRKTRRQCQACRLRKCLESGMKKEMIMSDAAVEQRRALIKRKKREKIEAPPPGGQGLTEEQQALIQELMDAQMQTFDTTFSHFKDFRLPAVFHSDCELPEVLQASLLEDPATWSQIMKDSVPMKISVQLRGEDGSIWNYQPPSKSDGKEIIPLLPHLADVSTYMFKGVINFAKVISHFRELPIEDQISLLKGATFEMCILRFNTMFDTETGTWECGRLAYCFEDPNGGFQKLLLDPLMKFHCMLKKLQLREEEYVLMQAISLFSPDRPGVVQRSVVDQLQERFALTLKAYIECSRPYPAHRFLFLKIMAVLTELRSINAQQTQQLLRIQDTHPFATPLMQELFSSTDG
Outline: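 Cell-based rPXR luciferase reporter assay, 2,000 cells per well, rested 5hr at 37 C before compound addition in DMSO, then 24 hr at 37 C. One-Glo reagent was added and luminescence read after 30 min at room temperature.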

[7] = molecular target: Nuclear receptor subfamily 1 group I member 2 (Homo sapiens) (UniProt O75469); assay: CYP3A4 induction through human pregnane X receptor (PXR) by small molecules, qHTS assay (AID 1346984); note: nearly all actives have a fitted effect of over 40% in size; note: potency is the fitted concentration of half-maximal effect
Outline: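 Quantitative HTS in DPX-2 cells, i.e. HepG2 transfected with PXR response element and CYP3A4-promoter luciferase. Compounds in DMSO incubated 24hr at 37C; then P450-Glo CYP3A4 substrate, 3uM final, 3hr; One-Glo luminescence.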

[8] = molecular target: Nuclear receptor subfamily 1 group I member 2 (Homo sapiens) (UniProt O75469); assay: Human pregnane X receptor (PXR) activation by small molecules, qHTS assay (AID 1346985); note: nearly all actives have a fitted effect of over 40% in size; note: potency is the fitted concentration of half-maximal effect
Outline: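 DPX-2 cells (HepG2 co-transfected with a PXR response element and a CYP3A4-promoter luciferase construct) were seeded at 2,000 per well, rested 5 hr at 37C, then exposed to DMSO-dissolved compounds for 24 hr. Activation was read as luciferase luminescence.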
% is set by controls: 0 for no effect and ±100 for the full control effect.

O=C(O)c1ccc(NC(=O)[C@H](Cc2ccc(O)cc2)NC(=O)c2ccccc2)cc1
inactive: Potency [1] | Potency [2] | Potency [3] | Potency [4] | Potency [5] | max activation [6] 0.18% | Potency [7] | Potency [8]

O=C1CCC(=O)N1CO
inactive: Potency [1] | Potency [2] | Potency [3] | Potency [4] | Potency [5] | max activation [6] -2.21% | Potency [7] | Potency [8]

CC(=O)Oc1cccc(C(=O)O)c1OC(C)=O
inactive: Potency [1] | Potency [2] | Potency [3] | Potency [4] | Potency [5] | max activation [6] -1.97% | Potency [7] | Potency [8]

O=C(O)CC/C=C\CC[C@@H]1[C@@H](N2CCCCC2)[C@@H](O)C[C@@H]1OCc1ccc(-c2ccccc2)cc1
inactive: Potency [1] | Potency [2] | Potency [3] | Potency [4] | Potency [5] | max activation [6] -6.46% | Potency [7] | Potency [8]

Cc1ncc(COP(=O)(O)O)c(CN)c1O
inactive: Potency [1] | Potency [2] | Potency [3] | Potency [4] | PLD induction [5] -1.52% [at 7.66 µM] | max activation [6] 0.341% | Potency [7] | Potency [8]

CC(=O)N[C@@H]([C@@H](O)[C@H](O)[C@H](O)CO)[C@@H](O)CC(=O)C(=O)O
inactive: Potency [1] | Potency [2] | Potency [3] | Potency [4] | Potency [5] | max activation [6] -0.275% | Potency [7] | Potency [8]

CC(C)(C)CC(C)(C)c1cc(Cc2cc(C(C)(C)CC(C)(C)C)cc(-n3nc4ccccc4n3)c2O)c(O)c(-n2nc3ccccc3n2)c1
inactive: Potency [1] | Potency [2] | Potency [3] | Potency [4] | Potency [5] | max activation [6] -3.34% | Potency [7] | Potency [8]

C[C@@H](O)[C@H]1C(=O)N2C(C(=O)[O-])=C(SC3Cn4cnc[n+]4C3)[C@H](C)[C@H]12 (some centres undefined)
inactive: Potency [1] | Potency [2] | Potency [3] | Potency [4] | Potency [5] | max activation [6] 0.401% | Potency [7] | Potency [8]

CCCCC[C@H](O)/C=C/[C@@H]1[C@H]2C/C(=C/CCCC(=O)O)O[C@H]2C[C@H]1O
inactive: Potency [1] | Potency [2] | Potency [3] | Potency [4] | Potency [5] | max activation [6] -0.736% | Potency [7] | Potency [8]

CC(=O)OCC(=O)[C@@]12OC3(CCCC3)O[C@@H]1C[C@H]1[C@@H]3CCC4=CC(=O)C=C[C@]4(C)[C@@]3(F)[C@@H](O)C[C@@]12C
inactive: Potency [1] | Potency [2] | Potency [3] | Potency [4] | Potency [5] | Potency [7]
active: Potency [6] 25.1 µM | Potency [8] 14.1 µM

CN1CCC(OC(=O)C(Oc2ccc(Cl)cc2)Oc2ccc(Cl)cc2)CC1
inactive: Potency [1] | Potency [2] | Potency [3] | Potency [4] | Potency [5] | max activation [6] -4.17% | Potency [7] | Potency [8]

Cc1cc(-c2ccc(N=Nc3c(S(=O)(=O)O)cc4cc(S(=O)(=O)O)cc(N)c4c3O)c(C)c2)ccc1N=Nc1c(S(=O)(=O)O)cc2cc(S(=O)(=O)O)cc(N)c2c1O
active: Potency [1] 13.3 µM | Potency [3] 15 µM
inactive: Potency [2] | Potency [4] | Potency [5] | max activation [6] -20.2% | Potency [7] | Potency [8]

CC(=O)O[C@]1(C(C)=O)CC[C@H]2[C@@H]3CCC4=CC(=O)CC[C@]4(C)[C@@]3(F)[C@@H](O)C[C@@]21C
active: Potency [6] 3.55 µM
inactive: Potency [1] | Potency [2] | Potency [3] | Potency [4] | Potency [5] | Potency [7] | Potency [8]

COc1ccccc1N1CCN(CCCC(=O)c2ccc(F)cc2)CC1
inactive: Potency [1] | Potency [3] | Potency [4] | Potency [5] | max activation [6] 8.11%
active: Potency [2] 10.6 µM | Potency [7] 6.31 µM | Potency [8] 7.94 µM

O=C(NNCNNC(=O)c1ccncc1)c1ccncc1
inactive: Potency [1] | Potency [3] | Potency [4] | Potency [5] | max activation [6] -3.41% | Potency [7] | Potency [8]
active: Potency [2] 4.73 µM

C[C@]12CC[C@@H]3c4ccc(O)cc4CC[C@H]3[C@@H]1CC[C@@H]2OP(=O)(O)O
inactive: Potency [1] | Potency [2] | Potency [3] | Potency [4] | Potency [5] | max activation [6] 0.522% | Potency [7] | Potency [8]

O=C(COc1ccc(Cl)cc1)OCCNC12CC3CC(CC(C3)C1)C2
inactive: Potency [1] | Potency [2] | Potency [3] | Potency [4] | Potency [5] | max activation [6] -5.06% | Potency [7] | Potency [8]

O=C(Nc1ccc(O)cc1)c1ccccc1O
inactive: Potency [1] | Potency [3] | Potency [4] | Potency [5] | max activation [6] 3.27% | Potency [8]
active: Potency [2] 23.7 µM | Potency [7] 11.2 µM
